Rows were chosen to be rich in hits. Some 8.5% of all compounds tested hit in one or more screens of this group.
KDM4E inh – inhibitors of human JMJD2E histone demethylase; JMJD2E catalytic domain, FDH-coupled NADH fluorescence (FDH is formaldehyde dehydrogenase); AID 2147; Potency, µM (titrated, usually from 57.1 µM), for the others: at the highest dose activity change, negative = inhibition, usual class: inhibitors; 230,000 compounds, 1.6% hits; active means well fitted inhibition curve with a large enough effect, not every such curve was filed as active; inconclusive means small, poorly fitted or top-dose-only effect, or another doubt; inactive means no such curve, though single readings can be large or run the other way;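 further: potency means the concentration at half of the fitted maximal effect; 0% = wells with enzyme and -100% = buffer wells without enzyme; nearly all actives have a fitted effect of over 50% in size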
Target sequence (B2RXH2 1-337 limits assumed): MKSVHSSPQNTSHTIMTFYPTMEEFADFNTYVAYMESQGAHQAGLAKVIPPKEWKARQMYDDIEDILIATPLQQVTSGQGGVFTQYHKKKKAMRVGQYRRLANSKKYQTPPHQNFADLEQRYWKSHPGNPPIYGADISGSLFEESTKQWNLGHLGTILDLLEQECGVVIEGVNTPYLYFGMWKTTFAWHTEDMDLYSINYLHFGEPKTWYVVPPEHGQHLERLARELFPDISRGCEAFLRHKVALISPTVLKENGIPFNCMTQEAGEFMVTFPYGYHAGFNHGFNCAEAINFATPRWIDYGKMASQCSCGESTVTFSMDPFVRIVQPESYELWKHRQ
ALDH1A1 block – inhibitors of human aldehyde dehydrogenase 1A1; Purified ALDH1A1, NADH fluorescence, propionaldehyde substrate; 220,000 compounds, 7.3% hits; Potency, µM (titrated, usually from 75.3 µM), without a hit: at the highest dose activity, negative = inhibition, usual class: inhibitors; P00352; active means well fitted inhibition curve with a large enough effect, not every such curve was filed as active; inconclusive means small, poorly fitted or top-dose-only effect, or another doubt; inactive means no such curve, though single readings can be large or run the other way;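 further: potency means the concentration at half of the fitted maximal effect; plate controls were no enzyme wells and a reference inhibitor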
FBPA coupling cs – counter-screen for Giardia aldolase inhibitors: coupling enzyme system; 290,000 compounds, 0.67% hits; activity change, negative = inhibition, % at 58.2 µM, hits read low; coupling enzyme system counterscreen, AmpLite Red fluorescence; AID 2472; in the data active means activity change below about -30%
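Fluorescence at 525 nm excitation and 598 nm emission measured inhibition of the coupled detection system without aldolase. Compounds (at 57.5 uM final) were preincubated 10 min at room temperature with coupling enzyme reagent before a 20 min substrate/AmpLite Red step.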
GoLoco inh red – blocks human Gai1 binding to RGS12 GoLoco peptide, red readout; Gai1:RGS12 GoLoco peptide FP, rhodamine, 10 min; Potency, µM (top dose mostly 61.6 µM), inactives show at the top dose activity, negative = inhibition, most hits filed as inhibitors; 230,000 compounds, 0.44% hits; AID 880; active means well fitted inhibition curve with a large enough effect, not every such curve was filed as active; inactive means no such curve, though single readings can be large or run the other way; further: potency means the concentration at half of the fitted maximal effect; nearly all actives have a fitted effect of over 30% in size
NPSR antagonist – neuropeptide S receptor (human) antagonism, cAMP | CHO-NPSR cells, cAMP TR-FRET, antagonist mode | Q6W5P4 | 220,000 compounds, 1% hits | Potency, µM (series often up to 38.3 µM), without a hit: at the highest dose activity change, negative = inhibition, usual class: inhibitors; further: potency means the concentration at half of the fitted maximal effect; nearly all actives have a fitted effect of over 50% in size
Sfp inh – Sfp phosphopantetheinyl transferase inhibition | 310,000 compounds, 3.5% hits | Biochemical Sfp PPTase activity, qHTS | Potency, µM, without a hit: largest response in the series, negative = inhibition, hits mostly inhibitors | Q9F4F7 | AID 1490;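 further: the enzyme is Sfp with the accession as filed and its product quenches rhodamine fluorescence; potency means the concentration at half of the fitted maximal effect; 0% = enzyme reaction without inhibitor and -100% = no enzyme wells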
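Buffer: 50 mM Hepes-Na pH 7.6, 10 mM MgCl2, 0.01% Nonidet P-40, 0.01% BSA. Enzyme 15 nM, pre-exposed to compound 15 min; substrates then added and fluorescence change tracked over 30 min.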
Starred values were filed as active, the others as inactive; ? = inconclusive; / = no result given; [ ] = remark or other dose. Unless noted, the call rests on the fitted dose curve; in most records, active means well fitted curve in the direction sought with a large enough effect; inconclusive means small, poorly fitted or top-dose-only effect, or another doubt; inactive means no such curve, though single readings can be large; an effect the other way counts as inactive or inconclusive. Unless noted, on the % scale 0 is the no-effect control and ±100 the full control effect.

SMILES	KDM4E inh	ALDH1A1 block	FBPA coupling cs	GoLoco inh red	NPSR antagonist	Sfp inh
CC1CN(c2snnc2C=C2C(=O)OC(C)(C)OC2=O)CC(C)O1 (stereo not drawn)	-18.2%	20µM*	-1.0	11.7%	6.3%	50.1µM*
CCOc1ccc(NC(=O)CN2CCN(CC(=O)Nc3ccc(C(N)=O)cc3)CC2)cc1	/	/	2.1	/	/	5.1%
COc1ccc2nc(SCC(=O)NC(C)(C)C)[nH]c2c1	3.6%	12.1%	1.6	3.8%	-9.0%[46.1 µM]	13.8%
Cc1cc(C)c2oc(C(=O)Nc3ccc(S(=O)(=O)N4CCCC(C)C4)cc3)cc(=O)c2c1 (stereo not drawn)	34.4%	70.1%	-2.2	9.7%	-6.3%	8.0%
COc1cccc(CNC(=O)CCC2CCCN(C(=O)c3ccc(OC)o3)C2)c1 (stereo not drawn)	1.0%	7.94µM*	0.7	12.8%	-4.9%	50.1µM*
O=C(NC(=S)Nc1cccc2ncccc12)c1ccco1	5.8%	-1.8%	0.6	-2.5%	-6.1%	-29.6%
COc1ccc2nc(NC(=O)CSC3=NCCS3)sc2c1	-5.9%	-6.6%	-0.7	13.3%	-21.4%[46.1 µM]	-13.2%
O=C(O)CC1SC(=Nc2ccccc2)N(c2ccccc2)C1=O (stereo not drawn)	1.8%	-2.4%	3.7	10.5%	-12.4%[46.1 µM]	10.0%
O=C(Cc1ccccc1)Nc1cccc(N2CCCC2)c1	?	14.1µM*	-27.9	24.2%	-16.6%[46.1 µM]	-56.5%
Cc1cccc(N2CCN(C(=S)c3ccc([N+](=O)[O-])cc3)CC2)c1	-0.6%	2.51µM*	-4.9	-19.8%	-4.2%	25.1µM*
COc1ccccc1NS(=O)(=O)c1cc(NC(=O)c2cccs2)ccc1N1CCCCC1	25.1µM*	-12.7%	0.5	16.2%	-20.6%	17.3%
Cc1cccc(Nc2cc(=O)n(C)c(=O)[nH]2)c1	/	/	8.4	/	/	12.2%
CC(CC(=O)N1CCN(c2cccc(Cl)c2)CC1)S(=O)(=O)c1ccc2c(c1)NC(=O)CO2 (stereo not drawn)	/	/	/	/	/	-1.5%
CCOc1ccc(N2C(=O)CSC23CCCCC3)cc1	-5.8%	?	-4.3	/	-5.0%[46.1 µM]	2.5%
COc1ccc2c(Cl)c(C(=O)N/N=C/c3ccc4c(c3)OCO4)sc2c1	?	?	5.5	4.8%	?	?
Nc1ccccc1S(=O)(=O)Nc1cccc2cccnc12	/	/	-47.9*	/	/	3.1%
CC(=O)n1c2ccccc2c2nc3ccccc3nc21	/	/	7.0	/	/	13.1%
COc1ccc(C(=O)NCCn2ccc3ccccc32)c(OC)c1	5.1%	10µM*	-7.0	15.0%	-11.5%[46.1 µM]	-0.4%
C=CCNC(=S)NNc1nc2c(c(=O)[nH]1)C1(CCCC1)Cc1ccccc1-2	?	3.55µM*	-4.8	0.9%	-15.2%[46.1 µM]	?
COc1ccc(S(=O)(=O)Nc2nnc(CC(C)(C)C)s2)cc1	-7.5%	11.2µM*	2.6	4.5%	-2.1%	-2.9%
NC(=S)N1OC[C@@H]2COc3ccc4ccccc4c3[C@@H]21	2.4%	12.6µM*	-0.1	12.3%	-2.8%	11.3%
CC(C(=O)N1CCc2ccccc2C1)N(c1ccccc1)S(C)(=O)=O (stereo not drawn)	/	/	-1.0	/	/	13.6%
COc1ccc(-n2ncc3c2CC(C)(C)CC3NC(=O)CCn2cncn2)cc1 (stereo not drawn)	/	/	/	/	/	15.1%
CC(C)(C)C(=O)[C@@H]1[C@@H]2C(=O)N(Cc3ccccc3)C(=O)[C@@H]2[C@H]2c3ccccc3C=CN12	-26.0%	?	-12.1	43.5%	-9.1%[46.1 µM]	-7.0%
Cc1csc(=N)n1CC(=O)N1CCc2ccccc21	9.6%	25.1µM*	0.7	-1.3%	12.6%[46.1 µM]	-8.5%
Oc1cccc(/C=N/Nc2cccc3cccnc23)c1	?	3.2%	-0.4	1.6%	18.5%	44.7µM*
Nc1ncnc(Sc2ccccc2)c1[N+](=O)[O-]	-1.2%	-9.3%	5.2	0.1%	-4.2%	6.3%

Bioassay records (PubChem)
